Screening data as filed in PubChem BioAssay.
Lassa entry inh: blocks Lassa virus binding to or entry into cells; 300,000 compounds, 1.2% hits; Potency, µM (highest dose often 37.9 µM), inactives show top-dose activity change, negative = inhibition, actives largely listed as inhibitors; Lassa virus pseudotype entry inhibition, cell reporter; calls by dose curve; tested in HEK293 cells; note: potency is the fitted concentration of half-maximal effect; % is set by controls: 0 for no effect and ±100 for the full control effect; nearly all actives have a fitted effect of over 50% in size
FMDV inh: foot and mouth disease virus antiviral activity. 410,000 compounds, 1.2% hits. FMDV antiviral cell-based qHTS. Potency, µM (titrated, usually from 57.9 µM), inactives show at the top dose activity change, negative = inhibition, usual class: inhibitors; calls by dose curve; tested in HEK293T cells; note: read-out not given here; potency is the fitted concentration of half-maximal effect; % is set by controls: 0 for no effect and ±100 for the full control effect; nearly all actives have a fitted effect of over 45% in size
HCMV inh: human cytomegalovirus inhibition | HFF cells, HCMV-luciferase reporter, 72 h; stronger effect = lower value | activity change, negative = inhibition, % at 57.5 µM | 410,000 compounds, 4.5% hits; in the data active = activity change below about -60%; inconclusive = no clear call, values can overlap the other calls; inactive = above about -39%; note: % is set by controls: 0 for no effect and ±100 for the full control effect
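Cell-based, HFFs, 1000 cells/well, 16 h 37C; cpds in DMSO + HCMV-luc, MOI 1 PFU/cell; 72 h 37C; OneGlo luminescence after 5 min RT; norm. to buffer vs Salinomycin 10uM.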
HCV inh: HCV inhibition; Huh7.5.1 HCVcc-Cre infection, luciferase reporter, 44 h; Potency, µM (top dose mostly 41.8 µM), inactives show at the highest dose activity change, negative = inhibition, actives largely listed as inhibitors; 340,000 compounds, 3.4% hits; AID 651820; active = well fitted inhibition curve with a large enough effect; inconclusive = small, poorly fitted or top-dose-only effect, or another doubt; inactive = no such curve, though single readings can be large or run the other way; note: potency is the fitted concentration of half-maximal effect; % is set by controls: 0 for no effect and ±100 for the full control effect
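Infectious HCV cell culture screen: compound-treated cells (1,000/well, pre-plated 4 h) are infected with HCVcc-Cre at roughly 0.5 moi and grown 44 h. Infection is quantified by luciferase signal after 15 min substrate incubation at room temperature.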
SARS PLpro yeast: SARS-CoV PLP inhibition in yeast; S. cerevisiae expressing SARS-CoV PLpro, growth rescue; Potency, µM (highest dose often 32.9 µM), for the others: top-dose activity, positive = growth rescue, most hits filed as activators; 330,000 compounds, 0.19% hits; AID 485353; calls by dose curve; note: potency is the fitted concentration of half-maximal effect; 0% is about no effect; nearly all actives have a fitted effect of over 55% in size
Marburg entry inh: blocks Marburg virus binding to or entry into cells; Marburg virus pseudotyped entry inhibition, cell reporter; Potency, µM (highest dose often 37.8 µM), for inactives: at the top dose activity change, negative = inhibition, actives largely listed as inhibitors; 300,000 compounds, 1.8% hits; calls by dose curve; tested in HEK293 cells; note: potency is the fitted concentration of half-maximal effect; % is set by controls: 0 for no effect and ±100 for the full control effect
* = called active by the depositor; [ ] = another dose, or the depositor's remark. An excerpt weighted towards active compounds, which were near 8% of everything screened.

For CCc1ccccc1NC(=O)Cn1c(=O)n(CCCCCC(=O)NCc2ccc(C)cc2)c(=O)c2sccc21 the results were Lassa entry inh -18.6%[46.1 µM], FMDV inh -11.7%, HCMV inh -31.7 and Marburg entry inh -0.2%[46.1 µM].
Screening CCCCN(C(=O)CCC(=O)Nc1cc(C)on1)C(C(=O)NC(C)(C)C)c1ccccc1Cl (stereo not drawn) returned Lassa entry inh 13.4%[46.1 µM], FMDV inh -1.4%, HCMV inh -13.8, HCV inh 0.8%, SARS PLpro yeast -1.0% and Marburg entry inh 2.5%[46.1 µM].
O=C(O)c1ccc2c(c1)C(=O)N([C@H](Cc1ccc3ccccc3c1)C(=O)O)C2=O was read as SARS PLpro yeast 5.0%.
`CCCCCn1c(CN2CCN(Cc3ccccc3)CC2)nc2c1c(=O)[nH]c(=O)n2C` gave Lassa entry inh 3.8%, FMDV inh 0.0%, HCMV inh -68.6*, HCV inh -2.4%, SARS PLpro yeast -0.8% and Marburg entry inh 11.2%.
CCOC(=O)[C@H](CCc1ccccc1)N[C@@H](C)C(=O)N1C(=O)N(C)C[C@H]1C(=O)O was read as HCMV inh -16.7.
`CCCNC(=O)N1CC2(CN(C(C)=O)C2)c2c(n(C)c3cc(OC)ccc23)[C@H]1CO` gave HCMV inh 3.1.
CCOc1ccc(C(=O)Nc2cccc(-c3nc4cccnc4o3)c2)cc1Cl was read as Lassa entry inh 25.9µM*, FMDV inh 7.5%, HCV inh 11.2µM*, SARS PLpro yeast -8.2% and Marburg entry inh 8.2%.
`COCCN1CCN(C(=O)c2cnn(-c3nccc(-c4ccccc4OC)n3)c2-c2ccco2)CC1` gave FMDV inh -16.8%.
Screening O=C1SC(c2ccccc2)=C/C1=C\N1CCCCC1 returned Lassa entry inh 4.6%, HCMV inh 99.8, HCV inh 11.2µM*, SARS PLpro yeast -9.8% and Marburg entry inh 27.9%.
`CCOc1cc(/C=C2\N=C(SC(C)C(N)=O)N(c3ccc(OC(F)F)cc3)C2=O)ccc1O` (stereo not drawn) gave FMDV inh -10.2%, HCMV inh -62.3*, HCV inh inconclusive and SARS PLpro yeast 1.4%.
O=C(N[C@H]1CC[C@@]23CCCN2C(=O)CCC[C@H]3[C@H]1Cc1ccccc1)c1cccc(Cl)c1 was read as HCMV inh -65.2*.
`Oc1ccc(-c2n[nH]c(=S)n2-c2ccc3c(c2)OCCO3)c(O)c1` gave Lassa entry inh inconclusive, FMDV inh 2µM*, HCMV inh -101.1*, HCV inh -25.4%, SARS PLpro yeast -9.5% and Marburg entry inh inconclusive.
Screening COc1ccc(CN(C)CC2CCCN(CCc3ccc(F)cc3)C2)c(OC)c1OC (stereo not drawn) returned FMDV inh -27.4%, HCMV inh 10.5, HCV inh inconclusive and SARS PLpro yeast -1.8%.
`CC(C)(C)C(=O)Nc1cc(-c2cccc(Br)c2)nn1-c1ccccc1` gave Lassa entry inh -3.7%[46.1 µM], FMDV inh inconclusive and HCMV inh -19.5.
For CCN(CC)c1ccc(C(=O)NNC(=O)c2cccn2C)cc1 the results were Lassa entry inh -23.6%, FMDV inh 13.3%, HCMV inh 26.1, HCV inh 7.08µM*, SARS PLpro yeast 3.6% and Marburg entry inh inconclusive.
Screening Cc1ccc(/C=N/NC(=O)c2ccccn2)s1 returned Lassa entry inh inconclusive, FMDV inh -46.4%, HCMV inh 104.3, HCV inh 7.6%, SARS PLpro yeast -26.0% and Marburg entry inh 6.51µM*.
N#C/C(=C\c1ccc(Sc2nc3ccccc3[nH]2)o1)c1ccccc1 was read as Lassa entry inh inconclusive, FMDV inh inconclusive, HCMV inh -96.0*, HCV inh 10µM*, SARS PLpro yeast -10.5% and Marburg entry inh inconclusive.
Screening Cc1ccccc1/C=N/Nc1ccnc2cc(Cl)ccc12 returned Lassa entry inh inconclusive, FMDV inh inconclusive, HCMV inh -69.4*, HCV inh inconclusive, SARS PLpro yeast -62.2% and Marburg entry inh inconclusive.
`COc1cc2c(cc1OC)C(COc1cc(C)cc(C)c1)N(C(=O)C(C)(C)C)CC2` (stereo not drawn) gave Lassa entry inh -3.5%[46.1 µM], FMDV inh -28.5% and HCMV inh 23.0.
For COc1ccc(NS(=O)(=O)c2ccc(C)c(NC(=O)NC3CCCCC3)c2)cc1 the results were Lassa entry inh 10µM*, FMDV inh -19.1%, HCMV inh -33.3, HCV inh inconclusive, SARS PLpro yeast 18.4% and Marburg entry inh inconclusive.
`O=C(CSc1nnc(CNc2ccc(F)cc2)n1CC1CCCO1)N1CCOCC1` (stereo not drawn) gave Lassa entry inh -3.8%, FMDV inh 11.3%, HCMV inh -98.3*, HCV inh 14.3%, SARS PLpro yeast 9.2% and Marburg entry inh 8.0%[46.1 µM].
CC1(C(=O)NCCc2c[nH]c3ccccc23)CCN1CC1CCCCC1 (stereo not drawn) was read as FMDV inh -22.2% and HCMV inh -63.6*.
c1ccc(CCc2nc(-c3ccccc3)no2)cc1 was read as Lassa entry inh inconclusive, FMDV inh 58.1%, HCMV inh 12.5, HCV inh 9.6%, SARS PLpro yeast 0.7% and Marburg entry inh -1.8%.
COc1ccc(C)cc1NC(=O)CN(Cc1nnc(-c2ccc(Cl)cc2)o1)C1CCCC1 was read as Lassa entry inh -0.9%, FMDV inh -1.9%, HCMV inh -7.7, HCV inh 7.94µM*, SARS PLpro yeast -9.9% and Marburg entry inh inconclusive.
`COc1ccc(CNC(=O)c2ccc3c(Cl)c4c(nc3c2)CCCC4)c(OC)c1` gave Lassa entry inh inconclusive, FMDV inh -20.7%, HCMV inh inconclusive and Marburg entry inh 8.3%[46.1 µM].
`Cc1cc(C)c(NC(=O)Cn2c(=O)nc(-c3ccccc3)c3cc(Cl)ccc32)c(C)c1` gave Lassa entry inh 7.4%[46.1 µM], FMDV inh -1.0% and HCMV inh -8.6.
`CCOC(=O)c1cccc(NC(=O)NC(C)c2c(-n3cccc3)sc3c2CCN(C)C3)c1` (stereo not drawn) gave Lassa entry inh -25.7%[46.1 µM], FMDV inh 21.8% and HCMV inh -37.3.
For COc1ccc(-n2c(SCC(=O)NCc3ccccc3)nc3c([nH]c4ccccc43)c2=O)cc1 the results were Lassa entry inh -6.7%[46.1 µM], FMDV inh inconclusive and HCMV inh 2.0.
`COc1ccc2c(C#CCCO)c(-c3ccc(S(C)(=O)=O)cc3)sc2c1` gave FMDV inh -24.7%, HCMV inh -20.4, HCV inh inconclusive and SARS PLpro yeast 2.9%.
COC(=O)c1cc(NC(=O)CC2CCCC2)cc(C(=O)OC)c1 was read as Lassa entry inh 0.8%, FMDV inh -18.2%, HCMV inh -63.7*, HCV inh -29.8%, SARS PLpro yeast 0.8% and Marburg entry inh inconclusive.
For CC(=O)N1CCc2cc(S(=O)(=O)CCC(=O)NCc3ccc(F)cc3)ccc21 the results were FMDV inh -22.8%, HCMV inh -60.8*, HCV inh -26.0% and SARS PLpro yeast 16.6%.
For CC(C)[C@@H](OCc1ccccc1)[C@H](C)CON=C1[C@H]2CCn3c(=O)n(-c4ccccc4)c(=O)n3[C@@H]2[C@H](O)[C@@H]2O[C@H]12 the results were Marburg entry inh 24.7%[14.2 µM].
`CCc1ccc(C(C)NC(=O)/C=C/c2ccc(Br)cc2)cc1` (stereo not drawn) gave Lassa entry inh -24.5%[14.3 µM], FMDV inh -13.0%, HCMV inh -18.3, HCV inh -3.9%, SARS PLpro yeast -9.1% and Marburg entry inh -6.7%.
